Experimental data as given in the supplement of paper PMC6089552.
Screen size: about 3,200 compounds; about 300 (9.4%) showed activity. What follows is part of a selection rich in actives, with near analogues and random picks from the rest.

Test system: A673/TR/shEF
Test: cell viability (LOESS-normalised, relative to median of negative controls) (log2 ratio); higher = more viable cells (less compound effect), active = hit call of the paper (over 3 MAD below the median)
Details: treatment time: 72 h
Outline: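 A673/TR/shEF Ewing sarcoma cells (1,500 per well, 384-well plates) were grown with or without doxycycline to induce EWS-FLI1 shRNA knockdown, starting 24 h before compounds. Library compounds at two or more concentrations, with DMSO controls, were added for three days. Cell viability was read by CellTiter-Glo luminescence on an Envision reader, then LOESS-corrected per plate, divided by the median of negative controls and log2-transformed. Hits were wells at least three median absolute deviations from the median of all screened wells.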

[1] = 0.25 µM, library screen: screen2, EWS-FLI1 expression: high (no doxycycline)
[2] = 0.25 µM, library screen: screen2, EWS-FLI1 expression: low (doxycycline-induced shRNA knockdown)
[3] = 2.5 µM, library screen: screen2, EWS-FLI1 expression: high (no doxycycline)
[4] = 2.5 µM, library screen: screen2, EWS-FLI1 expression: low (doxycycline-induced shRNA knockdown)
[5] = 0.25 µM, library screen: screen1, EWS-FLI1 expression: high (no doxycycline)
[6] = 0.25 µM, library screen: screen1, EWS-FLI1 expression: low (doxycycline-induced shRNA knockdown)
[7] = 2.5 µM, library screen: screen1, EWS-FLI1 expression: high (no doxycycline)
[8] = 2.5 µM, library screen: screen1, EWS-FLI1 expression: low (doxycycline-induced shRNA knockdown)
[9] = 0.103 µM, library screen: screen3, EWS-FLI1 expression: high (no doxycycline)
[10] = 0.103 µM, library screen: screen3, EWS-FLI1 expression: low (doxycycline-induced shRNA knockdown)
[11] = 0.308 µM, library screen: screen3, EWS-FLI1 expression: high (no doxycycline)
[12] = 0.308 µM, library screen: screen3, EWS-FLI1 expression: low (doxycycline-induced shRNA knockdown)
[13] = 0.926 µM, library screen: screen3, EWS-FLI1 expression: high (no doxycycline)
[14] = 0.926 µM, library screen: screen3, EWS-FLI1 expression: low (doxycycline-induced shRNA knockdown)
[15] = 2.8 µM, library screen: screen3, EWS-FLI1 expression: high (no doxycycline)
[16] = 2.8 µM, library screen: screen3, EWS-FLI1 expression: low (doxycycline-induced shRNA knockdown)
[17] = 8.3 µM, library screen: screen3, EWS-FLI1 expression: high (no doxycycline)
[18] = 8.3 µM, library screen: screen3, EWS-FLI1 expression: low (doxycycline-induced shRNA knockdown)
[19] = 25 µM, library screen: screen3, EWS-FLI1 expression: high (no doxycycline)
[20] = 25 µM, library screen: screen3, EWS-FLI1 expression: low (doxycycline-induced shRNA knockdown)

Measured: cell viability (log2)

CCCCCCCCCCCCCCC[C@@H](O)[C@H](CO)NC(C)=O
inactive: [1] 0.176 | [2] 0.139 | [3] 0.0603 | [4] 0.124

NC(=S)c1ccc[n+]([C@@H]2O[C@H](COP(=O)(O)OP(=O)(O)OC[C@H]3O[C@@H](n4cnc5c(N)ncnc54)[C@H](OP(=O)(O)O)[C@@H]3O)[C@@H](O)[C@H]2[O-])c1
inactive: [1] 0.209 | [2] 0.145 | [3] 0.254 | [4] 0.143

Clc1ccc(CN2CCN(Cc3c[nH]c4ccccc34)CC2)cc1
inactive: [5] 0.142 | [6] 0.175 | [7] 0.152 | [8] 0.116

COc1ccc2c(c1)OCC(=Cc1ccc(OC)c(O)c1)C2=O
inactive: [5] 0.111 | [6] 0.0739 | [7] 0.125 | [8] 0.0254

CCOC(=O)C1=C(C)NC2=C(C(=O)CC(C)(C)C2)C1c1coc2ccccc2c1=O (stereo unspecified)
inactive: [5] 0.113 | [6] 0.123 | [7] 0.0647 | [8] 0.0912

COc1ccc(CNS(=O)(=O)c2ccc(NC(C)=O)cc2)cc1
inactive: [5] 0.136 | [6] 0.114 | [7] 0.073 | [8] 0.0317

CC(=O)O[C@@H]1CC2C(C)(C)CCC[C@]2(C)C2CC[C@]3(C)C(=CC(=O)O[C@H]3c3ccoc3)[C@@]21C (stereo partly specified)
inactive: [5] 0.0969 | [6] 0.0706 | [7] 0.0583 | [8] 0.123

CC1=C(C(=O)OC2CCCC2)C(c2coc3ccccc3c2=O)C2=C(CCCC2=O)N1 (stereo unspecified)
inactive: [5] 0.0306 | [6] 0.112 | [7] 0.0744 | [8] 0.0338

Cc1cc(=O)c2c(o1)-c1c(cc(O)c(O)c1C(=O)O)OC2
inactive: [5] 0.0145 | [6] 0.0255 | [7] 0.0451 | [8] 0.0692

N[C@@H](CC(=O)O)C(=O)O
active: [1] -0.146
inactive: [2] 0.087 | [3] 0.0127 | [4] 0.00419

N[C@H](CO)C(=O)O
inactive: [1] 0.128 | [2] 0.103 | [3] 0.162 | [4] 0.112

N[C@@H](CCC(=O)O)C(=O)O
inactive: [1] 0.193 | [2] 0.073 | [3] 0.108 | [4] 0.15

CNc1ccccc1C(=O)N1CCc2c([nH]c3ccccc23)C1=O
inactive: [5] 0.0191 | [6] -0.0744 | [7] 0.0945 | [8] 0.0188

COC1[C@H](O)[C@@H](O)C(O)[C@H](O)[C@H]1O (stereo partly specified)
inactive: [5] 0.0827 | [6] 0.0562 | [7] 0.177 | [8] 0.115

CC(=O)O[C@H]1CC[C@]2(C)[C@H]3C(=O)C=C4[C@@H]5C[C@@](C)(C(=O)O)CC[C@]5(C)CC[C@@]4(C)[C@]3(C)CC[C@H]2C1(C)C
inactive: [5] 0.0602 | [6] 0.011 | [7] 0.129 | [8] 0.0507

CO[C@@H](C(=O)N1Cc2[nH]nc(NC(=O)c3ccc(N4CCN(C)CC4)cc3)c2C1)c1ccccc1
active: [9] -0.25 | [11] -0.418 | [13] -0.596 | [14] -0.134 | [15] -0.679 | [16] -0.355 | [17] -0.794 | [18] -0.46 | [19] -1.13 | [20] -1.21
inactive: [10] 0.0472 | [12] -0.0579

O=C(Nc1cc(C(=O)Nc2ccc(S(=O)(=O)O)c(S(=O)(=O)O)c2)cc(C(=O)Nc2ccc(S(=O)(=O)O)c(S(=O)(=O)O)c2)c1)Nc1cc(C(=O)Nc2ccc(S(=O)(=O)O)c(S(=O)(=O)O)c2)cc(C(=O)Nc2ccc(S(=O)(=O)O)c(S(=O)(=O)O)c2)c1
inactive: [1] 0.215 | [2] 0.101 | [3] 0.0469 | [4] 0.125

Cc1ccc(C(=O)Nc2ccc(S(=O)(=O)O)c3cc(S(=O)(=O)O)cc(S(=O)(=O)O)c23)cc1NC(=O)c1cccc(NC(=O)Nc2cccc(C(=O)Nc3cc(C(=O)Nc4ccc(S(=O)(=O)O)c5cc(S(=O)(=O)O)cc(S(=O)(=O)O)c45)ccc3C)c2)c1
active: [1] -2.98 | [2] -2.91 | [3] -3.46 | [4] -3.2
inactive: [5] 0.152 | [6] 0.0138 | [7] 0.0749 | [8] 0.0704

O=C(Nc1cccc(C(=O)Nc2ccc(S(=O)(=O)O)c3cc(S(=O)(=O)O)cc(S(=O)(=O)O)c23)c1)Nc1cccc(C(=O)Nc2ccc(S(=O)(=O)O)c3cc(S(=O)(=O)O)cc(S(=O)(=O)O)c23)c1
inactive: [1] 0.11 | [2] 0.117 | [3] 0.167 | [4] 0.0855

OCCN(C(=S)Nc1ccc2nccnc2c1)c1ccccc1
inactive: [5] 0.0686 | [6] 0.0667 | [7] 0.0818 | [8] 0.102

CC12CCC3c4ccc(OC(=O)c5ccccc5)cc4CCC3C1CCC2=O (stereo unspecified)
inactive: [5] -0.000312 | [6] 0.0356 | [7] 0.0819 | [8] 0.000425

Cc1cc(OC(=O)c2c(C)cc(O)cc2O)cc(O)c1C(=O)O
inactive: [5] 0.0848 | [6] -0.00358 | [7] 0.0665 | [8] 0.0394

CCCCC1C(=O)N(c2ccccc2)N(c2ccc(O)cc2)C1=O (stereo unspecified)
active: [7] -0.129
inactive: [5] 0.139 | [6] 0.0945 | [8] 0.2

CCCCC1C(=O)N(c2ccccc2)N(c2ccccc2)C1=O
inactive: [9] 0.0537 | [10] 0.0214 | [5] 0.128 | [6] 0.109 | [1] 0.0899 | [2] 0.0435 | [11] 0.172 | [12] 0.159 | [13] 0.0763 | [14] 0.0956 | [7] 0.118 | [8] 0.1 | [3] 0.084 | [4] 0.0326 | [15] 0.137 | [16] 0.112 | [17] 0.169 | [18] 0.123 | [19] 0.117 | [20] 0.141

O=C1C(CC[S+]([O-])c2ccccc2)C(=O)N(c2ccccc2)N1c1ccccc1 (stereo unspecified)
inactive: [5] 0.123 | [6] 0.158 | [7] 0.184 | [8] 0.139

COc1cccc(CN2CCN(Cc3c[nH]c4ccccc34)CC2)c1
inactive: [5] 0.11 | [6] 0.105 | [7] 0.138 | [8] 0.0572

NCC(O)c1ccc(O)c(O)c1 (stereo unspecified)
inactive: [2] 0.0558 | [3] 0.0351 | [4] -0.00208
active: [1] -0.177

NC[C@H](O)c1ccc(O)c(O)c1
inactive: [5] 0.152 | [6] -0.0124 | [1] 0.069 | [2] 0.102 | [7] 0.127 | [8] 0.154 | [3] 0.0755 | [4] 0.101

CNC[C@H](O)c1ccc(O)c(O)c1
inactive: [9] 0.00528 | [10] 0.0495 | [5] 0.106 | [6] 0.0509 | [1] 0.169 | [2] 0.0474 | [11] 0.079 | [12] 0.091 | [13] 0.0631 | [14] 0.0893 | [7] 0.183 | [8] 0.209 | [3] 0.122 | [4] 0.099 | [15] 0.0488 | [16] 0.0524 | [17] -0.00361 | [18] 0.0638 | [19] 0.098 | [20] 0.00995

CS(=O)(=O)CCCCN=C=S
inactive: [5] 0.17 | [6] 0.115 | [7] 0.227 | [8] 0.0923

NS(O)(O)Cc1noc2ccccc12
inactive: [1] 0.153 | [2] 0.0786 | [3] 0.183 | [4] 0.124

O=C(c1cc(-c2ccccc2)nc2ccccc12)N1CCCC1
inactive: [5] 0.0657 | [6] 0.0915 | [7] 0.129 | [8] -0.0754

O=C(c1cc(-c2ccccc2)nc2ccccc12)N1CCN(c2ccccc2)CC1
inactive: [5] 0.112 | [6] 0.0402 | [7] 0.113 | [8] 0.188

CC1CN(C(=O)c2cc(-c3ccccc3)nc3ccccc23)CC(C)O1 (stereo unspecified)
inactive: [7] 0.0982 | [8] 0.0382
active: [5] -2.9 | [6] -2.55

Cc1cccc(C)c1OCC(N)C(C)C (stereo unspecified)
inactive: [1] 0.0355 | [2] -0.033 | [3] 0.0196 | [4] 0.00962

COc1cccc2c1CCC1CC(=O)CC[C@]21C (stereo partly specified)
inactive: [5] 0.0982 | [6] 0.0827 | [7] 0.058 | [8] 0.11

OC[C@@H](O)[C@@H](O)C(O)[C@H](O)[C@@H](O)CO (stereo partly specified)
inactive: [5] 0.0348 | [6] 0.0046 | [7] 0.138 | [8] 0.018

C=CCc1ccccc1OCC(O)CNC(C)C (stereo unspecified)
inactive: [5] 0.0845 | [6] 0.135 | [2] 0.0871 | [7] 0.0928 | [8] 0.0547 | [3] 0.0869 | [4] 0.156
active: [1] -0.203

CC(C)NCC(O)COc1cccc2ccccc12 (stereo unspecified)
inactive: [5] 0.149 | [6] 0.0263 | [1] 0.19 | [2] 0.128 | [7] 0.146 | [8] -0.0491 | [3] 0.0197 | [4] 0.0681

CC(C)NC[C@H](O)COc1cccc2ccccc12
inactive: [1] 0.141 | [2] 0.0581 | [3] 0.131 | [4] 0.11
